Each structure is given as a SMILES string. Activity calls are given as the source filed them.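 How the source made its calls, unless noted: active means visually confirmed hit in the image check and inhibition above 20%; inconclusive means visually confirmed hit but inhibition not above 20%; inactive means no visual hit in the image check.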

Test [1] can be described thus: inhibitors of TNFa-induced NFkB p65 translocation, primary screen, imaging, HUVEC, MLSMR starter and 10KST1 sets (AID 438;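 active means inhibition above 20% together with a positive visual image hit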;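 further: compound added about 3h40 before a 20 min TNFalpha stimulation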;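 on inhibition: signal is the nuclear over cytoplasmic p65 intensity ratio per well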). Particulars: HUVEC TNFa-induced p65 nuclear translocation; cell count: measured here: nuclei count (cytotoxicity indicator), at 2.08 µM; inhibition: at 2 µM, stronger effect = higher value, 0% TNFa-plus-vehicle, 100% no-TNFa wells.
Test [2] can be described thus: inhibitors of mutant huntingtin aggregation, primary screen, imaging, exon1htt(103Q)mCFP cells, high-content imaging (AID 483;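 active means visual image review flags a hit and inhibition of aggregation exceeds 20%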;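 further: compound exposure lasted 3 days before fixation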;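 on nuclei count: percent of the per-plate median nuclei count of sample wells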). The settings on record: exon1htt(103Q)mCFP cell line, aggregate imaging, at 2 µM; inhibition of aggregation: stronger effect = higher value; nuclei count: measured here: cell count, toxicity.
A short description of test [3]: inhibitors of E-selectin induction by TNFa, primary screen, imaging, HUVEC, immunofluorescence, MLSMR starter and 10KST1 sets (AID 487).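 On inhibition: signal is fraction of cell area covered by stained E-selectin grains.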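 On nuclei count: 100% = median nuclei count of all wells on the same plate.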 Particulars: HUVEC TNFalpha-induced E-selectin immunofluorescence imaging, at 2 µM; inhibition: stronger effect = higher value; nuclei count: measured here: cell number, toxicity.
Test [4] concerns the target Voltage-gated potassium channel subunit beta-2 (Rattus norvegicus) (UniProt P62483). In words: KvBeta enzyme negative modulators, primary screen, biochemical, NADPH fluorescence (AID 622;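 active means fluorescence slope higher than the sample average by over 3 SD, cut at about -0.22 in these data, passing the limit was not always enough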;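 further: slope of raw intensity against log time taken from 70 to 1610 s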). Particulars: recombinant KvBeta, 4-cyanobenzaldehyde reduction, at 10 µM, stronger effect = higher value.
Test [5] has the same target. In words: KvBeta positive modulators, primary screen, biochemical, NADPH fluorescence (AID 623;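 active means NADPH fluorescence slope more negative than the mean of all samples by about 3 SD, 99.7% confidence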;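 further: fluorescence intensity change per second fitted from 20 to 320 s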). The settings on record: Recombinant KvBeta, NADPH fluorescence decrease slope, 10 min; at 10 µM; stronger effect = lower value.
Test [6] has as its target Alpha-2C adrenergic receptor (Homo sapiens) (UniProt P18825). The experiment in a line: modulators of alpha2C/GIRK thallium flux, primary screen, cell-based, HEK293 alpha2C/GIRK1/2 (AID 624;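 active means fluorescence slope after compound addition differing from the mean of all screened samples at 99.7% confidence, in either direction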;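 further: slope of fluorescence ratio to pre-addition baseline per second over 15 to 24 s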). The settings on record: thallium flux BTC fluorescence, at 10 µM, actives lie on both sides.
A short description of test [7]: inhibitors of Sendai virus-induced IRF3 signaling, primary screen, TLR/RLR signaling modifier project, cell-based, Sendai virus stimulus, luciferase, 10K MLSCN set (AID 602276;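 active means inhibition at or above 50% at 10 µM; inactive means inhibition below 50%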;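 further: firefly luciferase from ISG56 promoter only with Renilla not read in this screen; 0% = Sendai virus plus DMSO and 100% = medium plus DMSO without virus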). The settings on record: HEK293 RL24 IRF3 luciferase reporter, at 10 µM, stronger effect = higher value. In general terms: Reporter assays use an easily measured gene product as a stand-in for the process of interest.

A short description of test [8]: inhibitors of poly I:C-induced TLR3 signaling, primary screen, cell-based, poly I:C stimulus, luciferase, 10K MLSCN set (AID 602277;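 active means inhibition of the reporter signal at or above 50%; inactive means inhibition below 50%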). The settings on record: HEK293-TLR3 RL24 IRF3 luciferase reporter, at 10 µM, stronger effect = higher value.

Sequence of Alpha-2C adrenergic receptor (Homo sapiens) (P18825 whole entry, looked up): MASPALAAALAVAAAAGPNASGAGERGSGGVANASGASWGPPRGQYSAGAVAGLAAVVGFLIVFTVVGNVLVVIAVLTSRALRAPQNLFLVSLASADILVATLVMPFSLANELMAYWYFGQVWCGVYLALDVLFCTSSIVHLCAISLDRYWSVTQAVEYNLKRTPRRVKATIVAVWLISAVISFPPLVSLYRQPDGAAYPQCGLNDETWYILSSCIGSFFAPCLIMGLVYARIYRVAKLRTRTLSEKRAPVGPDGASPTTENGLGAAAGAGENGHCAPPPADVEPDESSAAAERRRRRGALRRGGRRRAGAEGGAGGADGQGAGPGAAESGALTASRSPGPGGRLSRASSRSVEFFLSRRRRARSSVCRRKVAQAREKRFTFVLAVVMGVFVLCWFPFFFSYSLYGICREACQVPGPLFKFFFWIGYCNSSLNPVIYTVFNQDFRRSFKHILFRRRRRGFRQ
Sequence of Voltage-gated potassium channel subunit beta-2 (Rattus norvegicus) (P62483 whole entry, looked up): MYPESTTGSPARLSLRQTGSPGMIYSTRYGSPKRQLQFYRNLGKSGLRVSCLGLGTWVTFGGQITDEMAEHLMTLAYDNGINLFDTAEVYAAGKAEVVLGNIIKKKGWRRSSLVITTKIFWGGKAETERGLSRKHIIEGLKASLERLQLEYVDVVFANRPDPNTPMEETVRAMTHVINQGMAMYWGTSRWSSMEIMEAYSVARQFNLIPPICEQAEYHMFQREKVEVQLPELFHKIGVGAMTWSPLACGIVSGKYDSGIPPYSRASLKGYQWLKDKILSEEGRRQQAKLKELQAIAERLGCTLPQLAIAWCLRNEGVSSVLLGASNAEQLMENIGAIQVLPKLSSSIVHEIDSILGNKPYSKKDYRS

Consider `CCOC(=O)c1ccccc1NC(=O)N1CCn2c(C)ccc2C1CC` (centres undefined), for which the cell count in test [1] amounted to 383. Further, the inhibition was 2.8% (inactive) in test [1], -50.1% (inactive) in test [3], -0.392% (inactive) in test [7] and 8.3% (inactive) in test [8]. Further, in test [2], the inhibition of aggregation is -42% (inactive). For the same compound, the nuclei count was 105% in test [2] and 110% in test [3]. Also, the fluorescence slope in test [4] was -0.579 (inactive). Further, in test [5], the NADPH fluorescence slope was -3.2e-05 (inactive). For the same compound, the slope in test [6] was 0.00545 (inactive).
Turning to `Cc1ccc(N(C)C(=O)N2CCN(c3ccccn3)CC2)cc1`, the cell count in test [1] is 525. Also, the inhibition in test [1] is -0.8% (inactive); in test [3], -41% (inactive); in test [7], 5.03% (inactive); in test [8], 27.2% (inactive). In test [2], the inhibition of aggregation was 30.2% (inactive). The nuclei count worked out at 59.5% in test [2] and 97.6% in test [3]. In addition, the fluorescence slope in test [4] is -0.59 (inactive). Further, the NADPH fluorescence slope in test [5] is -2.8e-05 (inactive). Also, the slope in test [6] was 0.00868 (inactive).
On to `CCOc1ccccc1CN(Cc1ccco1)S(=O)(=O)c1ccc(-n2cnnn2)c(OC)c1`, for which, in test [1], the cell count worked out at 439. The inhibition is 5.7% (inactive) in test [1], 4.1% (inactive) in test [3], -53.6% (inactive) in test [7] and 63.3% (active) in test [8]. Further, in test [2], the inhibition of aggregation was 13.2% (inactive). For the same compound, the nuclei count came out at 99.8% in test [2] and 113% in test [3]. Also, the fluorescence slope in test [4] is -0.519 (inactive). Moreover, the NADPH fluorescence slope in test [5] is -1.2e-05 (inactive). Besides, in test [6], the slope was 0.00748 (inactive).
For `Cc1nc(C)c(C(=O)C2=C(O)C(=O)N(CCN3CCOCC3)C2c2ccco2)s1` (centres undefined), the cell count in test [1] was 244. The inhibition in test [1] was -3.2% (inactive); in test [3], -2.9% (inactive); in test [7], 11% (inactive); in test [8], 6.93% (inactive). In addition, in test [2], the inhibition of aggregation was 0.6% (inactive). Moreover, the nuclei count in test [2] was 86.3%; in test [3] it was 104%. Moreover, in test [4], the fluorescence slope is -0.388 (inactive). The NADPH fluorescence slope in test [5] is -2.3e-06 (inactive). In test [6], the slope was 0.00517 (inactive).
Consider `CC1CCN(C(=O)Cn2cc3c(n2)CCCC3)CC1`, for which the cell count in test [1] is 931. The inhibition is -1.8% (inactive) in test [1], -6.8% (inactive) in test [3], -32.6% (inactive) in test [7] and -60.8% (inactive) in test [8]. The inhibition of aggregation in test [2] is -26% (inactive). Further, the results for the nuclei count in test [2] and in test [3] were 114% and 89.8%, respectively. Besides, the fluorescence slope in test [4] is -0.612 (inactive). In addition, the NADPH fluorescence slope in test [5] is -7.4e-06 (inactive). In addition, the slope in test [6] is 0.00712 (inactive).
On to `COc1ccc(S(=O)(=O)N2CCC(C(=O)NCc3ccco3)CC2)cc1`, for which the cell count in test [1] is 245. For the same compound, the inhibition in test [1] was -0.2% (inactive); in test [3] it was -290% (inactive); in test [7] it was 7.79% (inactive); in test [8], 9.56% (inactive). Moreover, in test [2], the inhibition of aggregation was 1.8% (inactive). Further, the nuclei count in test [2] stood at 99.6%; in test [3], 114%. In addition, the fluorescence slope in test [4] is -0.418 (inactive). In addition, the NADPH fluorescence slope in test [5] is -2.7e-05 (inactive). Moreover, the slope in test [6] is 0.00415 (inactive).
For `CC(c1ccco1)N(Cc1ccco1)C(=O)Nc1ccccc1` (centres undefined), the cell count in test [1] was determined as 511. Besides, the inhibition is 1% (inactive) in test [1], -45.1% (inactive) in test [3], -3.9% (inactive) in test [7] and -21.4% (inactive) in test [8]. Also, the inhibition of aggregation in test [2] is 13.9% (inactive). Also, the nuclei count in test [2] worked out at 90.3%; in test [3] it was 97.5%. In test [4], the fluorescence slope was -0.574 (inactive). Further, in test [5], the NADPH fluorescence slope is 5.2e-05 (inactive). The slope in test [6] was 0.00511 (inactive).
Regarding `CCOC(=O)CSc1ncnc2c1cnn2-c1ccc(C)cc1`, the cell count in test [1] was 296. In addition, the inhibition is 2.4% (inactive) in test [1], -3.4% (inactive) in test [3], 22.8% (inactive) in test [7] and 21.8% (inactive) in test [8]. Besides, the inhibition of aggregation in test [2] is -24.2% (inactive). Moreover, the nuclei count in test [2] is 108%; in test [3] it was 129%. For the same compound, the fluorescence slope in test [4] was -0.581 (inactive). In test [5], the NADPH fluorescence slope is -2e-05 (inactive). Moreover, the slope in test [6] was 0.00447 (inactive).
For `COc1cccc(C(=O)N2CCCC(c3nc(-c4cccs4)no3)C2)c1` (centres undefined), the cell count in test [1] was 446. The inhibition is -25.5% (inactive) in test [1], 22.9% (inactive) in test [3], 24.8% (inactive) in test [7] and -19.2% (inactive) in test [8]. Moreover, the inhibition of aggregation in test [2] was 19.7% (inactive). Moreover, the nuclei count came to 74.5% in test [2] and 95.9% in test [3]. The fluorescence slope in test [4] was -0.467 (inactive). The NADPH fluorescence slope in test [5] is -3.3e-05 (inactive). In addition, the slope in test [6] was 0.00563 (inactive).
`CCc1nc(SCc2cc(Cl)ccc2OC)n[nH]1`: in test [1], the cell count came out at 661. Besides, the inhibition is 8.7% (inactive) in test [1], -47.4% (inactive) in test [3], -11.3% (inactive) in test [7] and -22.3% (inactive) in test [8]. The inhibition of aggregation in test [2] was -8.3% (inactive). Also, the nuclei count in test [2] is 95.5%; in test [3], 103%. In test [4], the fluorescence slope was -0.36 (inactive). Further, in test [5], the NADPH fluorescence slope is -6.3e-05 (inactive). Besides, the slope in test [6] was 0.00554 (inactive).
For `Cc1oc(-c2ccccc2F)nc1CS(=O)(=O)CC(=O)N1CCN(Cc2ccccc2)CC1`, the cell count in test [1] stood at 853. Besides, the inhibition in test [1] was -4% (inactive); in test [3] it was -96.8% (inactive); in test [7], 6.04% (inactive); in test [8], -4.63% (inactive). The inhibition of aggregation in test [2] is -23.9% (inactive). Moreover, the nuclei count in test [2] was determined as 90.4%; in test [3], 109%. Besides, the fluorescence slope in test [4] was -0.498 (inactive). In test [5], the NADPH fluorescence slope was -4.4e-05 (inactive). In test [6], the slope is 0.00602 (inactive).
`COCc1ccccc1Cn1cnc2c1c(=O)n(C)c(=O)n2C`: in test [1], the cell count stood at 346. In addition, the inhibition in test [1] is 2% (inactive); in test [3] it was 25.6% (inactive); in test [7] it was 2.14% (inactive); in test [8], 12.6% (inactive). In addition, in test [2], the inhibition of aggregation was -1.8% (inactive). The nuclei count in test [2] is 107%; in test [3], 112%. For the same compound, the fluorescence slope in test [4] is -0.469 (inactive). Further, the NADPH fluorescence slope in test [5] was -3.6e-05 (inactive). Further, the slope in test [6] was 0.00626 (inactive).
On to `COc1nc(C)ccc1-c1noc(-c2ccncc2)n1`, for which the cell count in test [1] came to 255. In addition, the inhibition in test [1] is 7% (inactive); in test [3], -40% (inactive); in test [7], -26% (inactive); in test [8], -82.9% (inactive). Besides, the inhibition of aggregation in test [2] was -7.3% (inactive). Also, the nuclei count in test [2] amounted to 36.4%; in test [3] it was 130%. In test [4], the fluorescence slope was -0.468 (inactive). For the same compound, the NADPH fluorescence slope in test [5] was -1.8e-06 (inactive). The slope in test [6] was 0.00545 (inactive).
Turning to `O=C(CN1C(=O)C2C3C=CC(C3)C2C1=O)NCc1ccc2c(c1)OCO2` (centres undefined), the cell count in test [1] was found to be 421. Also, the inhibition in test [1] was 7.5% (inactive); in test [3] it was -109% (inactive); in test [7], -4.21% (inactive); in test [8], 6.98% (inactive). Further, the inhibition of aggregation in test [2] was 8.3% (inactive). Also, the nuclei count in test [2] came to 102%; in test [3], 104%. In addition, the fluorescence slope in test [4] is -0.601 (inactive). Also, in test [5], the NADPH fluorescence slope is 1.2e-05 (inactive). Also, the slope in test [6] was 0.00636 (inactive).

In general, inhibition refers to the change of the read-out against control, counted positive when it falls.

The record behind these values is PubChem BioAssay.
